Hits are enriched below; roughly 2.6% of the tested compounds scored in any of these assays.
TWEAK Fn14 block: inhibitors of TWEAK-Fn14 signaling, primary screen, luciferase reporter cells, uHTS. TWEAK-stimulated Fn14 reporter cells, luciferase luminescence, 8 h. AID 1159606, 2016. 2% of 360,000 active. inhibition, % at 10 µM; in the data active = inhibition above about 50%
TROY signal inh: inhibitors of TROY-driven NF-kB signaling, primary screen, Q293 LMP1-TROYcd cells, NF-kB luciferase, uHTS | inhibition, % at 10 µM | Q293 LMP1-TROYcd NF-kB luciferase reporter, 4 h | AID 1347056, 2019 | 0.98% of 360,000 active;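 active = compounds whose plate-normalised and pattern-corrected inhibition of the luciferase reporter signal at the single screening dose is 50% or more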
LGR2 antag: inhibitors of bursicon-induced LGR2 CRE-luciferase signal, primary screen, cell-based, HEK293, CRE-luciferase reporter, bursicon stimulation. inhibition, % at 9.99 µM. bursicon-stimulated, 4 h. AID 720647, 2013. 0.35% of 380,000 active. Drosophila bursicon receptor LGR2 (rickets);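 active = drop in luminescence signal, shown as inhibition above about 50% in the replicate tests, limit read from the data, passing the limit was not always enough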;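 also: agonist challenge used bursicon conditioned medium at about half maximal strength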
EWS-Fli inh: EWS/Fli-driven NR0B1 reporter inhibitors, primary screen, A673 cells, NR0B1 luciferase, luminescence, MLPCN library | viability-normalised | inhibition, % at 12.6 µM | 0.67% of 350,000 active;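 active = mean inhibition of at least 50% after viability correction, with every replicate also passing that limit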;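 also: firefly luciferase signal divided by Alamar Blue viability fluorescence both relative to DMSO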
LMP1 NFkB inh: EBV LMP1-driven NF-kappaB luciferase reporter inhibitors, primary screen, cell-based, luminescence, single point; AID 504558, 2011; LMP1-induced NF-kappaB luciferase reporter cells; 0.69% of 350,000 active; inhibition, % at 12.5 µM; in the data active = inhibition above about 41%;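 also: 0% = neutral control wells and 100% = reference inhibitor control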
Numbers without * were called inactive.

Screening O=C(Nc1ccc(F)cc1)c1nc(S(=O)(=O)Cc2ccccc2)ncc1Cl returned TWEAK Fn14 block 79*, TROY signal inh 69*, LGR2 antag -4, EWS-Fli inh 56* and LMP1 NFkB inh -2.
`COc1ccc(-c2nsc3c(N4CCCCC4)ncnc23)cc1` gave TWEAK Fn14 block 102*, TROY signal inh 80* and LMP1 NFkB inh 31.
`Cc1ccc(S(=O)(=O)N2CCCCC2)cc1NCC(=O)Nc1ccc(Br)cc1F` gave TWEAK Fn14 block 80*, TROY signal inh 53*, LGR2 antag 12, EWS-Fli inh 19 and LMP1 NFkB inh -1.
Cc1ccc(NC(=O)c2ccc3c(c2)OCCO3)cc1 was read as TWEAK Fn14 block 68*, TROY signal inh 26 and LMP1 NFkB inh 22.
CN(C)CC(=O)Nc1ccc2c(c1)[C@H]1C[C@H](CC(=O)NCc3ccc(-c4ccccc4)cc3)O[C@H](CO)[C@H]1O2 was read as LGR2 antag 4 and EWS-Fli inh 9.
Screening COc1ccc(-c2cn[nH]c2-c2ccc(OCC(=O)NN)cc2O)cc1 returned TWEAK Fn14 block 54*, TROY signal inh 42, LGR2 antag 7, EWS-Fli inh -3 and LMP1 NFkB inh 10.
Cc1noc(C)c1S(=O)(=O)Nc1ccc2c(c1)C(=O)N([C@H](C)CO)C[C@@H](C)[C@@H](CN(C)C(=O)NC(C)C)O2 was read as LGR2 antag 11 and EWS-Fli inh 6.
`CCCn1c(SCC(=O)Nc2nc(-c3ccc(OC)cc3)cs2)nc2c1c(=O)n(C)c(=O)n2C` gave TWEAK Fn14 block -47, TROY signal inh 18, LGR2 antag -14 and LMP1 NFkB inh 17.
`CCOC(=O)CSc1nc2cccnc2n1-c1ccc(F)cc1` gave TWEAK Fn14 block 6, TROY signal inh 61* and LMP1 NFkB inh -1.
Screening CCCOc1ccc(/C=N/NC(=S)Nc2ccccc2[N+](=O)[O-])c(O)c1 returned LGR2 antag 83*.
COc1ccccc1NC(=O)c1cc2cc(Br)ccc2cc1O was read as TWEAK Fn14 block 67*, TROY signal inh 38, LGR2 antag 45, EWS-Fli inh -6 and LMP1 NFkB inh -1.
Screening COc1ccc2nc(Nc3nc(C)c(C(C)=O)s3)sc2c1 returned TWEAK Fn14 block 64*, TROY signal inh -3 and LMP1 NFkB inh -36.
For O=C(C[C@H]1CC[C@@H]2NC[C@H](O)COC[C@H]2O1)NCCc1ccccc1 the results were LGR2 antag -2 and EWS-Fli inh 8.
Screening CCCCCCN1C=CC(=C2C(=O)c3ccccc3C2=O)C=C1 returned TWEAK Fn14 block 97*, TROY signal inh 82*, LGR2 antag 94*, EWS-Fli inh 79* and LMP1 NFkB inh 53*.
Screening O=S(=O)(c1ccc(NC(=S)NC23CC4CC(CC(C4)C2)C3)cc1)N1CCCCC1 returned TWEAK Fn14 block 70*, TROY signal inh 44, LGR2 antag 16, EWS-Fli inh 13 and LMP1 NFkB inh 5.
C[C@@H]1CN([C@@H](C)CO)C(=O)Cc2cc(NC(=O)Nc3ccc(F)cc3)ccc2O[C@H]1CN(C)Cc1ccc(C(F)(F)F)cc1 was read as LGR2 antag 24 and EWS-Fli inh 54*.
C[C@H]1CN([C@@H](C)CO)C(=O)c2cc(NC(=O)Nc3ccc(C(F)(F)F)cc3)ccc2O[C@@H]1CN(C)Cc1ccc(-c2ccccc2)cc1 was read as LGR2 antag 2 and EWS-Fli inh -8.
Cc1ccc2nc(NC(=O)c3ccccc3F)sc2c1 was read as TWEAK Fn14 block 69*, TROY signal inh 8, LGR2 antag 40, EWS-Fli inh 43 and LMP1 NFkB inh -29.
O=C(N[C@H]1C=C[C@H](CC(=O)N2CCOCC2)O[C@@H]1CO)c1ccccn1 was read as LGR2 antag 22 and EWS-Fli inh -2.
`O=C(O)c1cc2cc(F)ccc2[nH]1` gave TWEAK Fn14 block -1, TROY signal inh -9, LGR2 antag 4, EWS-Fli inh 3 and LMP1 NFkB inh 85*.
For CCc1ccc(-c2cc(C(=O)N/N=C/c3c[nH]c4ccccc34)[nH]n2)cc1 the results were TWEAK Fn14 block 59*, TROY signal inh 34, EWS-Fli inh 47 and LMP1 NFkB inh -4.
For Cc1ccccc1N(CC(=O)NCc1ccc2c(c1)OCO2)C(=O)C1CSC(=O)C1 (configuration not stated) the results were TWEAK Fn14 block 50*, TROY signal inh 5, LGR2 antag 7, EWS-Fli inh 17 and LMP1 NFkB inh -3.
`O=C(Nc1ccccc1Cl)c1ccccc1` gave TWEAK Fn14 block -23, TROY signal inh -38, LGR2 antag -29, EWS-Fli inh -39 and LMP1 NFkB inh -12.
Screening O=C1CC(=O)OC(c2ccc([N+](=O)[O-])cc2)O1 returned TWEAK Fn14 block 102*, TROY signal inh 10 and LMP1 NFkB inh 26.
For O=C(NCC[C@H]1CC[C@@H](NC(=O)C2CCC2)[C@H](CO)O1)c1ccc(F)cc1 the results were LGR2 antag -9 and EWS-Fli inh -2.
`COc1ccc(-n2nc(C(=O)c3cccs3)cc(-c3nc4ccccc4[nH]3)c2=N)cc1` gave TWEAK Fn14 block -46, TROY signal inh -18 and LMP1 NFkB inh 59*.
Screening CN(C)S(=O)(=O)c1cccc(NC(=O)COC(=O)c2ccc3ccccc3n2)c1 returned TWEAK Fn14 block -14, TROY signal inh 1, LGR2 antag 1, EWS-Fli inh 8 and LMP1 NFkB inh -6.
For Cc1cc(=O)[nH]c(SCC(=O)Nc2cccc3ccccc23)c1C#N the results were TWEAK Fn14 block 15, TROY signal inh 52*, EWS-Fli inh 12 and LMP1 NFkB inh -1.
For O=C(CNc1cccc([N+](=O)[O-])c1)N/N=C/c1ccc([N+](=O)[O-])o1 the results were TWEAK Fn14 block 16, TROY signal inh -5, EWS-Fli inh 26 and LMP1 NFkB inh -11.
Screening Cc1ccc2nc(/C(C#N)=C/c3ccc(O)c(O)c3)[nH]c2c1 returned TWEAK Fn14 block -6, TROY signal inh -38, LGR2 antag -50, EWS-Fli inh -27 and LMP1 NFkB inh 6.
For CSCCOC(=O)C1=C(C)NC(=O)NC1c1ccc2c(c1)OCO2 (configuration not stated) the results were TWEAK Fn14 block -6, TROY signal inh 8, LGR2 antag -3, EWS-Fli inh 13 and LMP1 NFkB inh 2.
For O=C(CCCOc1ccccc1)N1CCN(c2ccccc2)CC1 the results were TWEAK Fn14 block -11, TROY signal inh -47, LGR2 antag -59 and LMP1 NFkB inh 86*.
Screening C[C@H]1CN([C@@H](C)CO)C(=O)Cc2cc(NS(=O)(=O)c3ccc(F)cc3)ccc2O[C@H]1CN(C)C(=O)Nc1ccc(F)cc1 returned LGR2 antag -5 and EWS-Fli inh -4.
For O=C(Nc1ccc2nc3n(c(=O)c2c1)CCCCC3)c1c(F)ccc([N+](=O)[O-])c1F the results were TWEAK Fn14 block 106*, TROY signal inh 86*, LGR2 antag 0 and LMP1 NFkB inh 80*.

Screens as filed in PubChem.
